In PubChem BioAssay (EPA / NIEHS):
“And” between values parts separate entries of the source, which are not always exact repeats. Equal values may be shown once. Results filed as inconclusive are left out. Some structures have more than one record in an assay (separate samples or runs), and their calls can disagree. The source made the active and inactive calls. The calls were made as follows, unless noted: active = hit-call score of the fitted dose curve at least 0.9, where 1 is the maximum; inactive = score below 0.9.

Columns and labels:
[1] = read-out: E-selectin (Homo sapiens) (UniProt P16581); assay: BSK_SAg_Eselectin: BioMAP Diversity Plus: SAg Assay for Eselectin Biomarker Activity (AID 2283091); conditions: primary human HUVEC with PBMC; actives raise or lower the signal
Procedure, shortened: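 Primary human endothelial cells and peripheral blood mononuclear cells were co-cultured and exposed to chemical for 24 hours. E-selectin levels were then quantified by ELISA, with bidirectional curve fitting normalised to DMSO controls.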

[2] = read-out: Monokine induced gamma interferon (MIG), CXCL9 (gene 4283); assay: BSK_SAg_MIG: BioMAP Diversity Plus: SAg Assay for Monokine induced gamma interferon (MIG) Biomarker Activity (AID 2283092); conditions: primary human HUVEC with PBMC; actives raise or lower the signal
Procedure, shortened: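 HUVEC plus human PBMC co-culture, chemicals dosed and MIG (CXCL9) quantified by ELISA at 24 h. Bidirectional curve fitting against DMSO as negative control and baseline, so both gain and loss of signal count as activity.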

[3] = BSK_SAg_PBMCCytotoxicity: PBMC Cytotoxicity Assessment in the BioMAP Diversity Plus: SAg Assay (AID 2283093); conditions: primary human HUVEC with PBMC;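 also: fitted both ways against DMSO so a hit may be loss or gain of signal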;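 as to AC50: PBMC superantigen activated with SEB plus TSST-1 one hour after compound addition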
Procedure, shortened: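 PBMC viability by Alamar Blue reduction, fluorescence read at 546/580 nm after 6 h dye exposure. Cells were dosed 1 h before SEB plus TSST-1 activation (20 ng/mL final each), then held 90 h; endothelial/PBMC human co-culture.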

[4] = read-out: Interleukin-8 (IL8), CXCL8 (gene 3576); assay: BSK_SAg_IL8: BioMAP Diversity Plus: SAg Assay for Interleukin-8 (IL8) Biomarker Activity (AID 2283094); conditions: primary human HUVEC with PBMC; actives raise or lower the signal
Procedure, shortened: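 Chemicals were dosed onto a human endothelial–PBMC co-culture, and IL-8 was quantified by ELISA after 24 h. Both increases and decreases were fitted relative to DMSO.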

[5] = BSK_SAg_Proliferation: Cell Proliferation Assessment in the BioMAP Diversity Plus: SAg Assay (AID 2283095); conditions: primary human HUVEC with PBMC;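 also: relative cell number as total protein by SRB absorbance in sub-confluent culture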
Procedure, shortened: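 Absorbance of sulforhodamine B at 560 nm reports total protein in a human vascular endothelial/PBMC co-culture after 96 h chemical exposure. Gain or loss of signal is fitted in both directions against DMSO.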

[6] = BSK_SAg_SRB: Viability Assessment in the BioMAP Diversity Plus: SAg Assay (AID 2283096); conditions: primary human HUVEC with PBMC;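 also: cells read one day after compound addition; hits may be either gain or loss of signal compared with DMSO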
Procedure, shortened: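 Compounds were added to a human vascular co-culture of umbilical vein endothelium and PBMC. After 24 h, parallel cultures were fixed with 10% TCA, stained with 0.1% sulforhodamine B and read at 560 nm. Gain or loss of signal was fitted relative to DMSO.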

[7] = target: human CYP19A1, CYP19A1 (gene 1588) (UniProt P11511); assay: NVS_ADME_hCYP19A1: NovaScreen (NVS) CYP450-related Enzyme Activity (ADME) Assay for human CYP19A1 (AID 2283098; active = hit-call score of the fitted dose curve at least 0.9, where 1 is the maximum;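 as to AC50: potency for inhibitors seen as loss of fluorescent enzyme signal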)
Procedure, shortened: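 Fluorescence intensity read-out; activity taken as signal loss relative to acetonitrile vehicle. Extracted enzyme, specific substrate, no cells, 0.5 h exposure. Duplicate single-point screen at 10 uM, then concentration–response follow-up for actives.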

[8] = target: human CYP2A6, CYP2A6 (gene 1548) (UniProt P11509); assay: NVS_ADME_hCYP2A6: NovaScreen (NVS) CYP450-related Enzyme Activity (ADME) Assay for human CYP2A6 (AID 2283099; active = hit-call score of the fitted dose curve at least 0.9, where 1 is the maximum)
Experimental: (§1) NVS_ADME_hCYP2A6 is a biochemical, single-readout assay that uses extracted gene-proteins from insect cells in a cell-free assay. Measurements were taken 0.5 hour after chemical dosing in a 96-well plate.NVS_ADME_hCYP2A6 is one of one assay component(s) measured or calculated from the NVS_ADME_hCYP2A6 assay. It is designed to make measurements of enzyme activity, a form of enzyme reporter, as detected with fluorescence intensity signals by Fluorescence technology.Data from the assay component NVS_ADME_hCYP2A6 was analyzed into 1 assay endpoint. This assay endpoint, NVS_ADME_hCYP2A6, was analyzed in the positive analysis fitting direction relative to Acetonitrile as the negative control and baseline of activity. Using a type of enzyme reporter, loss-of-signal activity can be used to understand changes in the enzymatic activity as they relate to the gene CYP2A6. Furthermore, this assay endpoint can be referred to as a primary readout, because this assay has produced multiple assay endpoints where this one serves a enzymatic activity function. To generalize the intended target to other relatable targets, this assay endpoint is annotated to the cyp intended target family, where the subfamily is xenobiotic metabolism.
(§2) Binding assays used specific radioligands (tritiated, iodinated) with non-radioactive competitive displacement ligands in agonist or antagonist protocols (as indicated) and various reference compounds and inhibitors to titrate specific binding to receptors and transporters. Most enzyme assays (CYPs, kinases, phosphatases, proteases, HDACs) used recombinant protein and specific substrates (fluorescence mostly, some colorimetric and radioactive) and inhibitors, followed by a biochemical separation of substrate and product. All assays for the biochemical HTS were initially run in duplicate at a single concentration (10 uM for CYP450 assays and 25 uM for all others). Assay-chemical combinations meeting a pre-defined threshold (e.g., 30% inhibition and other criteria defined below) were then run in singleton concentration-response format with maximum concentration of 20 uM for CYPs and 50 uM for all others. Each assay was run with positive and negative controls, and concurrent controls on every plate. The follow-up (secondary) screen tested active chemical-pairs in concentration series, as well as a few additional assays not tested in the primary screen, some selected negative inactives, and several cases re-run in the concentration series for confirmatory purposes.

[9] = target: human CYP1A1, CYP1A1 (gene 1543) (UniProt P04798); assay: NVS_ADME_hCYP1A1: NovaScreen (NVS) CYP450-related Enzyme Activity (ADME) Assay for human CYP1A1 (AID 2283100; active = hit-call score of the fitted dose curve at least 0.9, where 1 is the maximum)
Experimental: as §1, with “NVS_ADME_hCYP1A1” for “NVS_ADME_hCYP2A6”, “gene-proteins” for “gene-proteins from insect cells”, “1” for “0.5”, “plate.NVS_ADME_hCYP1A1” for “plate.NVS_ADME_hCYP2A6”, “NVS_ADME_hCYP1A1,” for “NVS_ADME_hCYP2A6,”, “CYP1A1.” for “CYP2A6.”
as §2

human CYP19A1, CYP19A1 (gene 1588), sequence (P11511 whole entry, looked up): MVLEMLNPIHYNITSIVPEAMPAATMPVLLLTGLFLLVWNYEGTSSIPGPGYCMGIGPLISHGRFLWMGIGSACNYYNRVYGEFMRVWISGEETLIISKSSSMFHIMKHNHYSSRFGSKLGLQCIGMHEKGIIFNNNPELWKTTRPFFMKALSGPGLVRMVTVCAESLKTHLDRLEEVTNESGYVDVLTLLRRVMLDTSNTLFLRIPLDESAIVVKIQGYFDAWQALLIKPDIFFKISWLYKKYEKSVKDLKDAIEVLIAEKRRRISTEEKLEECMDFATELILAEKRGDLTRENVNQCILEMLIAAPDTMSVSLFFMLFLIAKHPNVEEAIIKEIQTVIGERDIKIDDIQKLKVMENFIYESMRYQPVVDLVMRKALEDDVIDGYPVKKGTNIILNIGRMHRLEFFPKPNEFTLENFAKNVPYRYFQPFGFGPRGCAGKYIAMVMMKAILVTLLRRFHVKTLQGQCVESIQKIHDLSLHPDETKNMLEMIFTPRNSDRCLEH
human CYP1A1, CYP1A1 (gene 1543), sequence (P04798 whole entry, looked up): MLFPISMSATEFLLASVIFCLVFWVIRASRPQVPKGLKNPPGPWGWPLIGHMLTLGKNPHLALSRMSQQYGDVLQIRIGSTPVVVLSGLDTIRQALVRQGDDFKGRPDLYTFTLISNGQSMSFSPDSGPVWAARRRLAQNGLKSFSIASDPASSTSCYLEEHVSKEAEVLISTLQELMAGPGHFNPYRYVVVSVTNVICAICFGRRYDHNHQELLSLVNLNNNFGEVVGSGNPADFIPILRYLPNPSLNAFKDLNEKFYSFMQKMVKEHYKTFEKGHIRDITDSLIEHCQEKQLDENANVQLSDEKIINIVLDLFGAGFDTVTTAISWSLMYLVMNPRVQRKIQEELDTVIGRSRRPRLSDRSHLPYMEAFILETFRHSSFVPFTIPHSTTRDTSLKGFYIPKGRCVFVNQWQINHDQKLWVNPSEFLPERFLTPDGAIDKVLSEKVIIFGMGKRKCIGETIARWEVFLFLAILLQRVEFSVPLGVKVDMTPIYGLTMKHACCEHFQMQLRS
E-selectin (Homo sapiens), sequence (P16581 whole entry, looked up): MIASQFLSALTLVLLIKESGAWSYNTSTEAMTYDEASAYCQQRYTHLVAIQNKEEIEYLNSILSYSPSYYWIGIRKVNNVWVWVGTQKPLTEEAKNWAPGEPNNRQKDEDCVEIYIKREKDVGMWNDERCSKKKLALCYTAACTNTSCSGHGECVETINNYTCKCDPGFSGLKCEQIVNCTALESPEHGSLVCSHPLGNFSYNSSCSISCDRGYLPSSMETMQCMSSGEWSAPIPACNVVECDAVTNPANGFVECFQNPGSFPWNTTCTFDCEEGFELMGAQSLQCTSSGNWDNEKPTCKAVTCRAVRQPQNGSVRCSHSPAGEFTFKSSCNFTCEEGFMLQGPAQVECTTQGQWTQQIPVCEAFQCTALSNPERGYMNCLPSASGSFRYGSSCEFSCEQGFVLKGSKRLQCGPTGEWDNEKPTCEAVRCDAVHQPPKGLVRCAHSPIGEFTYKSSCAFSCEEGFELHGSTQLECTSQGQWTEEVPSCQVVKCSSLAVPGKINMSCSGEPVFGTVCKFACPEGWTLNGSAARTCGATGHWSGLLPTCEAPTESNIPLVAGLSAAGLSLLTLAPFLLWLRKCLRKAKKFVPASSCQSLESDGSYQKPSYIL
human CYP2A6, CYP2A6 (gene 1548), sequence (P11509 whole entry, looked up): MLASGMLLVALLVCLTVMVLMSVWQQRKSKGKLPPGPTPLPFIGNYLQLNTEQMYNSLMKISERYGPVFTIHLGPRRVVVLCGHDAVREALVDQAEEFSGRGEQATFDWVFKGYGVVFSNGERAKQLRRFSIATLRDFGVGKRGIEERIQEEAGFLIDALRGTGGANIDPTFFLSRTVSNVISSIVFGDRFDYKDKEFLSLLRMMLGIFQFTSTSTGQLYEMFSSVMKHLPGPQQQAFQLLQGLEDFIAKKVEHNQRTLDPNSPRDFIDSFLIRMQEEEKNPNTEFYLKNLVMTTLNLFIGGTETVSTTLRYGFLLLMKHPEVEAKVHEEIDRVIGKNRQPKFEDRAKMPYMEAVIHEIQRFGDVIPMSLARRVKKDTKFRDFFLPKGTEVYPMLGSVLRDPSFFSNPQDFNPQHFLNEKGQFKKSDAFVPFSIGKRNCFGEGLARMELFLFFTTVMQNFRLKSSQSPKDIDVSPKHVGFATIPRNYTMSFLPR

N#CN
outcome [1]: inactive
outcome [2]: inactive
outcome [3]: inactive
outcome [4]: inactive
outcome [5]: inactive
outcome [6]: inactive

Cc1cc(C)nc(NC(=O)NS(=O)(=O)c2ccccc2C(=O)OC2COC2)n1
outcome [1]: inactive
outcome [2]: inactive
outcome [3]: inactive
outcome [4]: inactive
outcome [5]: inactive
outcome [6]: inactive

CCN(CC)C(=O)SCc1ccc(Cl)cc1
outcome [1]: inactive
outcome [2]: inactive
outcome [3]: inactive
outcome [4]: inactive
outcome [5]: inactive
outcome [6]: inactive

C[C@H]1[C@H](c2ccc(Cl)cc2)SC(=O)N1C(=O)NC1CCCCC1
AC50 [1]: 15.2 µM (active)
outcome [2]: inactive
outcome [3]: inactive
AC50 [4]: 13.6 µM (active)
AC50 [5]: 18.1 µM (active)
AC50 [6]: 9.32 µM (active)

O=C(O)C(F)(F)C(F)(F)C(F)(F)C(F)(F)C(F)(F)C(F)(F)C(F)(F)F
outcome [1]: inactive
outcome [2]: inactive
outcome [3]: inactive
AC50 [4]: 44.3 µM (active)
outcome [4]: inactive
outcome [5]: inactive
outcome [6]: inactive
outcome [7]: inactive

CCOc1nc(NC)nc(NC(=O)NS(=O)(=O)c2ccccc2C(=O)OC)n1
outcome [1]: inactive
outcome [2]: inactive
outcome [3]: inactive
outcome [4]: inactive
outcome [5]: inactive
outcome [6]: inactive

CCc1ccc(C(=O)NN(C(=O)c2cc(C)cc(C)c2)C(C)(C)C)cc1
AC50 [1]: 9.03 µM (active)
outcome [2]: inactive
outcome [3]: inactive
AC50 [4]: 11.3 µM (active)
AC50 [5]: 17.7 µM (active)
outcome [6]: inactive

CC(C)(C)C(O)C(Oc1ccc(Cl)cc1)n1cncn1 (stereo unspecified)
AC50 [1]: 12.9 µM (active)
outcome [1]: inactive
outcome [2]: inactive
AC50 [3]: 3.38 µM (active)
outcome [3]: inactive
AC50 [4]: 10.6 µM (active)
outcome [4]: inactive
AC50 [5]: 15 µM (active)
outcome [5]: inactive
outcome [6]: inactive
AC50 [7]: 7.34 µM (active) and 2.41 µM (active)
outcome [8]: inactive
AC50 [9]: 7.11 µM (active)
outcome [9]: inactive

Oc1cc(Cl)ccc1Oc1ccc(Cl)cc1Cl
AC50 [1]: 12.7 µM (active) [middle of 4 runs]
AC50 [2]: 15.8 µM (active) [middle of 4 runs]
AC50 [3]: 13.8 µM (active) [middle of 4 runs]
AC50 [4]: 12.8 µM (active) [middle of 4 runs]
AC50 [5]: 8.46 µM (active) and 8.15 µM (active) and 6.76 µM (active)
AC50 [6]: 15.3 µM (active) and 22.3 µM (active) and 14.9 µM (active)

CCC(C)Nc1c([N+](=O)[O-])cc(C(C)(C)C)cc1[N+](=O)[O-] (stereo unspecified)
AC50 [1]: 11.9 µM (active)
outcome [2]: inactive
AC50 [3]: 31.9 µM (active)
AC50 [4]: 20 µM (active)
AC50 [5]: 29.6 µM (active)
outcome [6]: inactive

OCCOc1ccccc1
outcome [1]: inactive
outcome [2]: inactive
outcome [3]: inactive
outcome [4]: inactive
outcome [5]: inactive
outcome [6]: inactive

COC(=O)c1ccccc1CS(=O)(=O)NC(=O)Nc1nc(OC)cc(OC)n1
outcome [1]: inactive
outcome [2]: inactive
outcome [3]: inactive
outcome [4]: inactive
outcome [5]: inactive
outcome [6]: inactive

CC(C)N(C(=O)COc1nnc(C(F)(F)F)s1)c1ccc(F)cc1
outcome [1]: inactive
outcome [2]: inactive
outcome [3]: inactive
outcome [4]: inactive
AC50 [5]: 15.8 µM (active)
outcome [6]: inactive

Clc1ccccc1-c1nnc(-c2ccccc2Cl)nn1
outcome [1]: inactive
outcome [2]: inactive
outcome [3]: inactive
outcome [4]: inactive
outcome [5]: inactive
outcome [6]: inactive

CNC(=O)/C=C(\C)OP(=O)(OC)OC
outcome [1]: inactive
outcome [2]: inactive
outcome [3]: inactive
outcome [4]: inactive
outcome [5]: inactive
outcome [6]: inactive

O=S(=O)(O)C(F)(F)C(F)(F)C(F)(F)C(F)(F)C(F)(F)C(F)(F)C(F)(F)C(F)(F)F
AC50 [1]: 20 µM (active)
outcome [1]: inactive
outcome [2]: inactive
outcome [3]: inactive
outcome [4]: inactive
outcome [5]: inactive
outcome [6]: inactive
AC50 [7]: 5.35 µM (active)
outcome [7]: inactive

Cc1[nH]c(=O)n(C(C)(C)C)c(=O)c1Cl
AC50 [1]: 20 µM (active)
outcome [2]: inactive
AC50 [3]: 9.4 µM (active)
AC50 [4]: 9.86 µM (active)
AC50 [5]: 16 µM (active)
outcome [6]: inactive

CNC(=O)Oc1ccccc1OC(C)C
outcome [1]: inactive
outcome [2]: inactive
outcome [3]: inactive
outcome [4]: inactive
outcome [5]: inactive
outcome [6]: inactive

CCC(C)(NC(=O)c1cc(Cl)c(C)c(Cl)c1)C(=O)CCl (stereo unspecified)
AC50 [1]: 7.45 µM (active)
AC50 [2]: 10.5 µM (active)
AC50 [3]: 20 µM (active)
AC50 [4]: 5.75 µM (active)
AC50 [5]: 1.92 µM (active)
AC50 [6]: 23.6 µM (active)

COC(=O)c1ccccc1S(=O)(=O)NC(=O)Nc1nc(C)nc(OC)n1
outcome [1]: inactive
outcome [2]: inactive
AC50 [3]: 15.5 µM (active)
outcome [4]: inactive
outcome [5]: inactive
outcome [6]: inactive

O=C(O)COc1ccc(Cl)cc1Cl
outcome [1]: inactive
outcome [2]: inactive
outcome [3]: inactive
outcome [4]: inactive
outcome [5]: inactive
outcome [6]: inactive

ClC1C(Cl)C(Cl)C(Cl)C(Cl)C1Cl (stereo unspecified)
outcome [1]: inactive
outcome [2]: inactive
outcome [3]: inactive
outcome [4]: inactive
outcome [5]: inactive
outcome [6]: inactive

CC(C)OC(=O)Nc1cccc(Cl)c1
outcome [1]: inactive
outcome [2]: inactive
outcome [3]: inactive
outcome [4]: inactive
outcome [5]: inactive
AC50 [6]: 1.76 µM (active)
